The text below walks through data of PubChem BioAssay (Tox21).

A short description of assay [1]: Nuclear factor erythroid 2-related factor 2/antioxidant responsive element (Nrf2/ARE) small molecule agonists: qHTS cell viability counter screen in human keratinocytes (AID 1919968; active = well fitted curve in the direction sought with a large enough effect in the repeat runs; an effect the other way counts as inactive or inconclusive; note: nearly all actives have a fitted effect of over 55% in size; note: potency is the fitted concentration of half-maximal effect). Summed up:
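Seed 1,500 KeratinoSens cells per well, then incubate 5 h at 37 C/5% CO2. Add compounds in DMSO and incubate 23 h. Add CellTiter-Fluor, wait 1 h and read fluorescence.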
A general note: Quantitative high-throughput screening tests each substance at several concentrations.

Assay [2] has as its target KiSS-1 receptor (Homo sapiens) (UniProt Q969F8). The assay is described as follows: Human kisspeptin (KISS1R) small molecule agonists, calcium flux assay in KISS1R-HEK293 cells (AID 1920064; active = well fitted curve in the direction sought with a large enough effect in the repeat runs; an effect the other way counts as inactive or inconclusive). Summed up: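 Cells plated and incubated 18 h; dye added, 1 h at 37 C; compounds in DMSO pinned in; signal read at 480/540 nm every second for 3 min. Each compound tested at 15 concentrations in triplicate.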
(Calcium assays in cells follow changes in intracellular calcium, usually with a dye or a luminescent sensor.)

Assay [3] can be described thus: G protein-coupled receptor (GPCR) small molecule agonists, calcium flux assay: HEK293 wild type cell line counter screen (AID 1920065). In outline: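 Counter-screen of the Tox21 10K library for non-specific calcium release: dye-loaded cells received compounds in DMSO and were monitored by kinetic fluorescence (480/540 nm, 3 min). Fifteen concentrations, run in triplicate.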

Assay [4] in a line: p53 small molecule agonists, cell-based qHTS assay with human liver microsomes (AID 1963577).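 Note: p53 response element beta-lactamase reporter cells with liver microsomes plus NADPH.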 In outline:
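In this qHTS, p53 response-element beta-lactamase cells receive test compound together with a microsome/NADPH activating system (0.5 mg/mL final each) and are incubated 16 h at 37 C before LiveBLAzer fluorescence detection.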

A short description of assay [5]: p53 small molecule agonists, cell-based qHTS assay with rat liver microsomes (AID 1963578). In outline: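 Agonist mode in p53RE-bla reporter cells, with compounds co-incubated 16 h at 37 C alongside 0.5 mg/mL rat liver microsomes and 0.5 mg/mL NADPH (final), followed by a 2 h LiveBLAzer detection step.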
A short description of assay [6]: p53 small molecule agonists, cell-based qHTS assay with rat liver microsomes: qHTS cell viability counter screen (AID 1963580). Note: nearly all actives have a fitted effect of over 45% in size. Note: potency is the fitted concentration of half-maximal effect. Summed up: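 Viability is assessed in parallel with the p53 reporter read: HCT-116 p53RE-bla cells receive compounds plus rat microsomes and NADPH (0.5 mg/mL final apiece), incubate 16 h at 37 C, and then CellTiter-Glo luminescence is recorded.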

The nature of assay [7]: p53 small molecule agonists, cell-based qHTS assay (AID 1963582; active = well fitted activation curve with a large enough effect in the signal ratio in the repeat runs, not every such curve was filed as active; the % refers to the signal ratio). Summed up:
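Quantitative HTS in p53RE-bla cells: after a 5 h settling period, compounds delivered in DMSO were left on cells for 16 h at 37 C, and reporter induction was measured as fluorescence following 2 h substrate loading.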

Assay [8] has as its target 5-hydroxytryptamine receptor 2A (Homo sapiens) (UniProt P28223). The assay is described as follows: 5-hydroxytryptamine receptor 2A (HTR2A) small molecule antagonists, cell-based qHTS assay (AID 1963586). Note: nearly all actives have a fitted effect of over 45% in size. In outline: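 Antagonist-mode intracellular calcium assay: DOI (4 nM) added after 5 min compound pre-incubation at room temperature to dye-loaded HTR2A-CHO cells. Fluorescence followed for 3 min, sampled every second.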

For assay [9] the target is unchanged. The assay is described as follows: 5-hydroxytryptamine receptor 2A (HTR2A) small molecule agonists, cell-based qHTS assay (AID 1963587). Note: nearly all actives have a fitted effect of over 30% in size. Note: potency is the fitted concentration of half-maximal effect. In outline: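 CHO cells stably expressing human HTR2A, plated 18 h, loaded with calcium dye 1 h at 37 C. Agonist mode: compounds added and intracellular calcium fluorescence recorded kinetically for 2 min at 1 sec intervals.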

In assay [10] the target is Muscarinic acetylcholine receptor M1 (Homo sapiens) (UniProt P11229). The assay is described as follows: Cholinergic receptor muscarinic 1 (CHRM1) small molecule antagonists, cell-based qHTS assay (AID 1963588). Note: nearly all actives have a fitted effect of over 40% in size. In outline: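 CHRM1-CHO calcium-flux assay, antagonist mode. Cells were seeded 18 h, dye-loaded 1 h at 37 C and given compound for 5 min at RT, then acetylcholine was added at 50nM. FDSS fluorescence was read 3 min; 15 concentrations, three runs.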

The target is the same in assay [11]. Description: Cholinergic receptor muscarinic 1 (CHRM1) small molecule agonists, cell-based qHTS assay (AID 1963589). Note: nearly all actives have a fitted effect of over 35% in size. In outline:
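Agonist-mode qHTS in CHO cells stably carrying human muscarinic M1. Intracellular calcium is tracked by fluorescence every second after compound transfer; each compound runs at 15 concentrations in three independent runs.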

A short description of assay [12]: cAMP Responsive Elements (CRE) small molecule agonists, cell-based qHTS assay (AID 1963590). Summed up:
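Agonist mode qHTS in CRE-bla HEK 293T cells: compounds dosed from DMSO for 3 h at 37 C/5% CO2, followed by LiveBLAzer B/G FRET substrate for 2 h at room temperature.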

A short description of assay [13]: cAMP Responsive Elements (CRE) small molecule antagonists, cell-based qHTS assay (AID 1963591; active = well fitted inhibition curve with a large enough effect in the signal ratio in the repeat runs, not every such curve was filed as active; the % refers to the signal ratio; note: potency is the fitted concentration of half-maximal effect). In outline:
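Antagonist mode: test compounds are co-incubated with the adenylyl cyclase activator NKH477 (0.25 uM final) on CRE-bla HEK293T cells for 3 h at 37 °C, followed by LiveBLAzer substrate loading.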

The target in assay [14] is Beta-2 adrenergic receptor (Homo sapiens) (UniProt P07550). The assay is described as follows: Adrenergic beta2 receptor (ADRB2) small molecule antagonists, cell-based qHTS assay (AID 1963592). Note: series mostly up to about 92 µM; nearly all actives have a fitted effect of over 50% in size. In outline:
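Cells (CHO, stable ADRB2 overexpression) incubated 18-20hr at 37C; compounds added from DMSO; agonist mix (1nM isoproterenol, 100uM IBMX, 25uM Ro-20-1724) added; 0.5hr RT; d2-cAMP and anti-cAMP-cryptate added; 1hr RT; 665/615 nm read.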

A short description of assay [15]: p53 small molecule agonists, cell-based qHTS assay with human liver microsomes: qHTS cell viability counter screen (AID 1963579). Note: nearly all actives have a fitted effect of over 45% in size. Note: potency is the fitted concentration of half-maximal effect. In outline:
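Metabolically activated exposure: compounds, human liver microsomes and NADPH (0.5 mg/mL final apiece) were added to p53RE-bla cells seeded 5 h earlier, left 16 h at 37 C, and then assessed for viability by CellTiter-Glo luminescence.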

The target in assay [16] is D(2) dopamine receptor (Homo sapiens) (UniProt P14416). Description: Dopamine D2 receptor (DRD2) small molecule agonists, cell-based qHTS assay (AID 1963594). Note: nearly all actives have a fitted effect of over 35% in size. In outline: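 HEK293 cells stably expressing human DRD2, pre-treated with PDE inhibitor Ro20-1724 (0.1 mM final) and compound 10 min at room temperature, then stimulated with NKH477 (200nM […]) for 30 min. cAMP read by HTRF (665/620 nm).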

Assay [17] has the same target. The assay is described as follows: Dopamine D2 receptor (DRD2) small molecule antagonists, cell-based qHTS assay (AID 1963595; active = well fitted inhibition curve with a large enough effect in the signal ratio in the repeat runs, with a control signal flat; the % refers to the signal ratio). Summed up: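 Stable D2 receptor HEK293 line, 24 h after seeding. Compound preincubated 10 min, then quinpirole (12 nM) with forskolin analogue NKH477 (200 nM), 30 min, room temperature. Detection by time-resolved FRET of cAMP.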
Assay [18] can be described thus: p53 small molecule agonists, cell-based qHTS assay: qHTS cell viability counter screen (AID 1963581). Note: nearly all actives have a fitted effect of over 45% in size. Summed up: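 Cells: HCT-116 with p53 response element-driven beta-lactamase. Treatment: 16 h, 37 C, compounds in DMSO. Read: CellTiter-Glo luminescence after 30 min RT.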
Assay [19] deals with Beta-2 adrenergic receptor (Homo sapiens) (UniProt P07550). Description: Adrenergic beta2 receptor (ADRB2) small molecule agonists, cell-based qHTS assay (AID 1963593).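 Note: CHO cells stably overexpressing human ADRB2.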 Summed up: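 CHO cells stably over-expressing ADRB2 were plated overnight at 37C, then dosed with compounds plus a stimulation mix containing 100uM IBMX and 25uM Ro-20-1724 for 0.5hr at room temperature. cAMP was measured by HTRF competition, 1hr.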

Assay [20] concerns the target Gonadotropin-releasing hormone receptor (Homo sapiens) (UniProt P30968). Description: Human gonadotropin-releasing hormone receptor (GnRHR) small molecule agonists, calcium flux assay in GnRHR-HEK293 cells (AID 1920063). Note: nearly all actives have a fitted effect of over 35% in size. In outline:
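Cells: HEK293 stably expressing human GnRHR. Steps: overnight (18 h) culture, 1 h calcium dye loading at 37 C, compound addition, kinetic fluorescence read at 480/540 nm. Each compound tested at 15 concentrations in triplicate.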

A number with no mark means an inactive call. Records with an inconclusive call do not appear. Calls of active or inactive are those of the source. Unless noted, calls come from the whole dose curve.

Muscarinic acetylcholine receptor M1 (Homo sapiens), sequence (P11229 whole entry, looked up): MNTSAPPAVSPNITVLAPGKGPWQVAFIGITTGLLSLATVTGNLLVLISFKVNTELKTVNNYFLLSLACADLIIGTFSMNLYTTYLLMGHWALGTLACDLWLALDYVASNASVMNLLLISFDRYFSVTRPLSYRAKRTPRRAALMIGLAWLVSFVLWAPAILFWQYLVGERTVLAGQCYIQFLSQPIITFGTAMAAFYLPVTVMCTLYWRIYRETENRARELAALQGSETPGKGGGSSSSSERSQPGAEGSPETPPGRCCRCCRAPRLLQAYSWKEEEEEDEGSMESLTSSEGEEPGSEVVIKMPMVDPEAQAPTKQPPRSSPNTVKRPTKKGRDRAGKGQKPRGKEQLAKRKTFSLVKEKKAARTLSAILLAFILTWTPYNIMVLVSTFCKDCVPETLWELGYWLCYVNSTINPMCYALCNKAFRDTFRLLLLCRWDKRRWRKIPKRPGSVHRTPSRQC
KiSS-1 receptor (Homo sapiens), sequence (Q969F8 whole entry, looked up): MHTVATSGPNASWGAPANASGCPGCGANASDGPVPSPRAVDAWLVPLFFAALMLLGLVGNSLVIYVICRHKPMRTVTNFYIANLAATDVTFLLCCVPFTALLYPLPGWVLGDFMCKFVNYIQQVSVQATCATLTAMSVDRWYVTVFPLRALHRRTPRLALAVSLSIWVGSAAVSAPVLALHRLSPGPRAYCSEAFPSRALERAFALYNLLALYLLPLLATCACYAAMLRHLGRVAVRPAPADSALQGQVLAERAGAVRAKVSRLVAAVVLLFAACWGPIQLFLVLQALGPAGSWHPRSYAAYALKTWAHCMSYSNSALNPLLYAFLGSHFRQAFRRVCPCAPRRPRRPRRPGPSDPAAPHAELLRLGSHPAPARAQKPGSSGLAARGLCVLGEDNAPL
Beta-2 adrenergic receptor (Homo sapiens), sequence (P07550 whole entry, looked up): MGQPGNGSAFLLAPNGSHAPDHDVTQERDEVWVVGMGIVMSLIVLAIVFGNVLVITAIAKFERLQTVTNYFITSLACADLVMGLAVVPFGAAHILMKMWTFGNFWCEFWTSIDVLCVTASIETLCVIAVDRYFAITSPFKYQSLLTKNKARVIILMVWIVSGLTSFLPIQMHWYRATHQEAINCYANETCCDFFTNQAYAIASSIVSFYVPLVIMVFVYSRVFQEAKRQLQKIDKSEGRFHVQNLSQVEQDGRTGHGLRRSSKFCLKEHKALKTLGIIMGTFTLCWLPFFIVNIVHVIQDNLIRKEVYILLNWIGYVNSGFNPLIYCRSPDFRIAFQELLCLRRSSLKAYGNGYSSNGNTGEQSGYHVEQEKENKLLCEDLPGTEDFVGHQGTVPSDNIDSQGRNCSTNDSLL
5-hydroxytryptamine receptor 2A (Homo sapiens), sequence (P28223 whole entry, looked up): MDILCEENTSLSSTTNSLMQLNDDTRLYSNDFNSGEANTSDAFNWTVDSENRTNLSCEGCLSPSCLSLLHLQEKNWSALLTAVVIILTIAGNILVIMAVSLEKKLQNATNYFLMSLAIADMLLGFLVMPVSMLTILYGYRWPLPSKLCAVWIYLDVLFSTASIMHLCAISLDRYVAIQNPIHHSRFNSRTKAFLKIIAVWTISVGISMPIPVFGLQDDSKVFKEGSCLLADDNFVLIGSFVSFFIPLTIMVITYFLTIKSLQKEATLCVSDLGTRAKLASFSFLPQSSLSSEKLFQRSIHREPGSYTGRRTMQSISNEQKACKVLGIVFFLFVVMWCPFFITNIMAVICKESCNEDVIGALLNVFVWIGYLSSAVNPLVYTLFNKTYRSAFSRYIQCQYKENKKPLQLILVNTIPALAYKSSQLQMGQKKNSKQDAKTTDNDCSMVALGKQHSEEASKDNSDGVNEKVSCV
D(2) dopamine receptor (Homo sapiens), sequence (P14416 whole entry, looked up): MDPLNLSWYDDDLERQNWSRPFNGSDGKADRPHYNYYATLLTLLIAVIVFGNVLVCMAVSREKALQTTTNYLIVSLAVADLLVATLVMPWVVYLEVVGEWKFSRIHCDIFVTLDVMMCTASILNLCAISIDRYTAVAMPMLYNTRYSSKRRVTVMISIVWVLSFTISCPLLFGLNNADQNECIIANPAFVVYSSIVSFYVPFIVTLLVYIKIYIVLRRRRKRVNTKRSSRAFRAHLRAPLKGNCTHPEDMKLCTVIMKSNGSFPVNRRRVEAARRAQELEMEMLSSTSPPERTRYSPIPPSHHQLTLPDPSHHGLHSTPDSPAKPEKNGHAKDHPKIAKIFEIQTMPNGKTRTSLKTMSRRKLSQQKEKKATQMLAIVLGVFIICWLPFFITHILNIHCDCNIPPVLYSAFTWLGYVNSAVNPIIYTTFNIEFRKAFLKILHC
Gonadotropin-releasing hormone receptor (Homo sapiens), sequence (P30968 whole entry, looked up): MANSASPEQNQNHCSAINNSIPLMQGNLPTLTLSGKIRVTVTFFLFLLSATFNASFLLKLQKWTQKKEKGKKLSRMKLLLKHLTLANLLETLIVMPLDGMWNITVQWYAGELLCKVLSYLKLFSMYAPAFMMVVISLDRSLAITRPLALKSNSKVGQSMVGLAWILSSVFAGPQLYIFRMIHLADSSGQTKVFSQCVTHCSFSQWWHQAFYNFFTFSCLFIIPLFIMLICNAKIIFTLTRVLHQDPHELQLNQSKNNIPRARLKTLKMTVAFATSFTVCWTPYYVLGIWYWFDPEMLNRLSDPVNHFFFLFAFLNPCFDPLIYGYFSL

As to `OCCCBr`, the Potency entry in assay [1], in assay [2], in assay [3], in assay [4], in [5] and in [7] was “inactive” throughout. The Potency result in [8], in assay [9], in assay [10], in [11], in [12] and in [13] was “inactive” each time. The Potency entry in [14] is “inactive”. Also, the Potency in assay [6] was 1.45 µM (active).

Turning to `CON(C)C(=O)Nc1ccc(Br)c(Cl)c1`, the Potency result in [1], in assay [2], in assay [3], in assay [15], in [6] and in assay [9] was “inactive” throughout. Moreover, the Potency result in [10], in assay [11], in [12], in assay [13], in [14] and in assay [16] was “inactive” throughout. Further, the Potency result in assay [17] was “inactive”.

For the compound `Cc1cc(C)c(C(=O)P(=O)(C(=O)c2c(C)cc(C)cc2C)c2ccccc2)c(C)c1`, the Potency entry in assay [1], in [2], in assay [3], in assay [4], in [5] and in [15] was “inactive” in each case. The Potency entry in assay [6], in assay [18], in assay [8], in assay [9], in assay [10] and in assay [11] was “inactive” in each case. Also, the Potency result in assay [12], in [14], in assay [19], in [16] and in assay [17] was “inactive” throughout.

`COc1cccc2c1C(=O)c1c(O)c3c(c(O)c1C2=O)C[C@@](O)(C(=O)CO)CC3OC1CC(N2CCOC(OC)C2)C(O)C(C)O1` (stereo not given in full): the Potency was 7.5 µM (active) in assay [1], 16.9 µM (active) in assay [9] and 1.19 µM (active) in [13]. The Potency entry in [2], in assay [3], in assay [4], in assay [5], in [8] and in assay [10] was “inactive” in each case. Moreover, the Potency entry in [11], in [12], in [14] and in assay [19] was “inactive” throughout.

As to `CCCC(Cn1cncn1)c1ccc(Cl)cc1Cl` (stereo not given), the Potency result in assay [1], in assay [2], in assay [3], in assay [4], in [5] and in [15] was “inactive” each time. In addition, the Potency result in assay [6], in [18], in assay [7], in assay [8], in assay [10] and in [11] was “inactive” each time. Also, the Potency result in assay [14] and in assay [16] was “inactive” in each case.

With `O.O.O.O=C([O-])[C@H]([O-])[C@@H]([O-])C(=O)[O-].O=C([O-])[C@H]([O-])[C@@H]([O-])C(=O)[O-].[K+].[K+].[Sb+3].[Sb+3]`, the Potency result in [1], in assay [20], in assay [3], in assay [6], in assay [8] and in [9] was “inactive” in each case. For the same compound, the Potency result in [10], in [11], in assay [12], in assay [13], in [14] and in [16] was “inactive” throughout. Moreover, in [17], the Potency entry is “inactive”. Further, the Potency in assay [15] was 36.5 µM (active).
